PubChem BioAssay AID485299 (Sanford-Burnham Center for Chemical Genomics, 2010)
About 630 (63%) of roughly 1,000 compounds were called active.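 Rule for the calls: active = reporter signal at least 30% of the positive control's activation in two or more of four replicate wells; inactive = the rest.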 So high a share suggests a set chosen from earlier hits. A selection follows.

Assay: activation of adaptive unfolded protein response – cell-based, CHO-XBP1 luciferase reporter, luminescence, single concentration, confirmation (AID 485299);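 note: plate controls were DMSO negative control for no effect and tunicamycin 10 µg/mL positive control for full effect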
Conditions: CHO-XBP1 IRE1-XBP1 luciferase reporter, at 20 µM, active compounds read high

activation, active:
O=C(COC(=O)/C=C/c1cn(-c2ccccc2)nc1-c1cccnc1)Nc1ccc(Cl)cc1Cl 74.4%
Cc1nc2cc(NC(=O)CSc3nc4c(C)cccc4cc3C#N)ccc2s1 42.3%
Cc1ccc(S(=O)(=O)N(CC(=O)N/N=C/c2ccc(F)cc2)c2cccc3cccnc23)cc1 55.3%
COc1ccccc1N=Cc1c(O)c2ccccc2oc1=O 113%
CCCc1nc2ccccc2c(=O)n1/N=C/c1ccc(O)c(O)c1 36.6%
CCc1nn(-c2cc(Oc3cccc4ccccc34)nc(-c3ccccc3)n2)c(N)c1C#N 138%
CC(C)=CCCC1(C)C=Cc2c(ccc3c2[nH]c2cc(O)c(C)cc23)O1 (stereo unspecified) 35.4%
C=CCN(CC=C)S(=O)(=O)c1ccc(C(=O)Nc2nc3c(s2)CCc2ccccc2-3)cc1 90.9%
CN(C)CCCN(C(=O)c1ccc(S(=O)(=O)N2CCCCCC2)cc1)c1nc2ccc(Br)cc2s1 71.3%
COc1ccc(CNC(=O)/C(C#N)=C/c2cccc(OC)c2OC)cc1 40.4%
N#CCC(=O)N/N=C/c1cn(Cc2ccc3ccccc3c2)c2ccccc12 87.5%
Oc1cccc2ccc(/C=C/c3ccc(Br)s3)nc12 50.4%
OC(CNCC1CCCO1)Cn1c2ccc(Br)cc2c2cc(Br)ccc21 (stereo unspecified) 44%
CC(=O)Nc1ccccc1Sc1ccc2c3c(cccc13)C(=O)N(c1ccc(C)cc1)C2=O 79%
O=C(/C=C/c1ccccc1)c1ccccc1O 54.9%
N#Cc1ccccc1NC(=O)COc1c(Br)cc(Br)c2cccnc12 88.3%
COC(=O)Cc1csc(/N=C/c2c(O)n(-c3cccc(C(F)(F)F)c3)c(=O)c3ccccc23)n1 42.5%
CCc1nc(C)cn1S(=O)(=O)c1cc([N+](=O)[O-])ccc1Cl 55.6%
Cc1cccc(Nc2nc3c(S(=O)(=O)c4ccccc4)nnn3c3ccccc23)c1C 120%
CCCCCCCCCCOC(=O)Cn1c(COc2ccc(C)cc2)[n+](C)c2ccccc21 49.2%
Cc1ccc(Cc2cnc(NC(=O)/C(C#N)=C/c3ccc(-c4cccc([N+](=O)[O-])c4)o3)s2)cc1 217%
OCCNc1nc(Nc2ccc(Cl)c(Cl)c2)nc2ccccc12 47.6%
CN(C)C(=O)CCc1ccc2c3c([nH]c2c1)[C@]1(CCc2ccccc2)[C@@H](C(=O)N2CCCCC2)C[C@H](CC(=O)NCCC2=CCCCC2)C(=O)N1CC3 52.1%
CCCCCC(=O)Nc1ccc(C(=O)N/N=C/c2ccc([N+](=O)[O-])cc2)cc1 66.5%
Cc1ccc(-c2nnc(-c3ccc(NC(=O)c4cccs4)cc3)o2)cc1 213%
COc1cc(NC(=O)c2cncc(-c3ccc(C#N)cc3)c2)cc(C(=O)Nc2cccc(C(F)(F)F)c2)c1 129%
CCCc1nc2c(c(=O)c3ccccc3n2C)c(=O)n1C1CCCCCC1 61.8%
Cc1cc(NC(=O)CSc2nc3cc(Cl)ccc3c(=O)n2Cc2ccco2)no1 55.5%
CCOC(=O)c1c(NC(=O)CNC2CCCc3ccccc32)sc(C(N)=O)c1C (stereo unspecified) 34.3%
O=C(C[C@H]1C/C=C\C[C@@H](NC(=O)OCC2c3ccccc3-c3ccccc32)C(=O)O[C@@H](c2ccccc2)CNC1=O)N[C@H](CO)Cc1ccccc1 69.3%
O=C(Nc1ccc2nc3n(c(=O)c2c1)CCCCC3)c1ccccc1Cl 44.4%
CN1C(=O)/C(=C/c2ccc(C(=O)NC3CCCC3)cc2)Oc2ccccc21 32.3%
CCOc1ccc(S(=O)(=O)Nc2cccc(C(=O)NCC3(N4CCCCC4)CCCCC3)c2)cc1 92.9%
Oc1ccc(Br)cc1/C=N/Nc1ccccn1 63.7%

activation, inactive:
Cc1ccc(SC(=O)COc2ccc(C)c(C)c2)cc1 19.5%
O=C(CCCCCn1c(=S)[nH]c2cc3c(cc2c1=O)OCO3)N1CCN(c2ccc(F)cc2)CC1 10.3%
CCN1C(=O)N[C@@H](c2ccccc2)[C@H](C(C)=O)[C@H]1C -1.6%
CCOC(=O)C1=C(O)/C(=C/c2ccc(OCC(=O)Nc3ccc(C)cc3)cc2)N=C1C -1.95%
CN(c1cccc(NC(=O)Nc2ccc(Cl)cc2)c1)S(C)(=O)=O 0.25%
COc1ccc(Nc2cc(C)nc(-n3nc(C)cc3C)n2)cc1 28.5%
C=CCNc1nc(N)c([N+](=O)[O-])c(NC2CCCCC2)n1 12.5%
CCOc1ccc2nc(Cl)c(C3CC(c4ccccc4)=NN3C(=O)c3cccs3)cc2c1 (stereo unspecified) 19.5%
N#CC(=C1SC=CS1)c1nc(-c2ccccc2)cs1 2.43%
CCOC(=O)/C=c1\s/c(=C\c2ccc(C#N)cc2)c(=O)n1CC(=O)Nc1cccc(C)c1C 11.4%
C=CC[C@@H](CC(=O)N[C@@H](CO)Cc1ccccc1)C(=O)N[C@H](COC(=O)[C@H](CC=C)CC(=O)OC(C)(C)C)Cc1ccccc1 4.58%
N#Cc1c(N)nc2c3c(sc(=N)c2c1N)NC(=O)CC3c1ccccc1Cl (stereo unspecified) 0.75%
Cc1ccc(S/C(=N\S(=O)(=O)c2ccc(Cl)cc2)c2ccccc2)cc1 9.43%
CCOC(=O)N1CCN(C(=O)c2nn(-c3ccc(C)cc3)c(=O)c3c2c2ccccc2n3C)CC1 7.78%
CCC1(CC)Cc2ccccc2-c2nc(CCl)[nH]c(=O)c21 14.5%
CCCc1ccc(OCc2ccc(C(=O)N/N=C/c3cccc([N+](=O)[O-])c3)o2)c(OC)c1 2.93%
CSc1nc(-c2ccccc2)nc(C(Cl)Cl)n1 29.4%
